The record followed here is PubChem BioAssay AID1611 (NINDS Approved Drug Screening Program, 2009).

This experiment can be described thus: inducers of human heat shock response, cell-based, HSE luciferase (AID 1611). The conditions noted are these: human cells, HSE-luciferase heat shock reporter; stronger effect = higher value.
As for `COc1ccc(NS(=O)(=O)c2ccc(N)cc2)nn1`, the fold change stood at 1.39.
With `O=C1c2cccc(O)c2C(=O)c2c(O)cccc21` the figure was 0.86; with `O=C(O)c1cc2cc(Cc3cccnc3)ccc2o1`, 0.83.
As to `CCCCCCc1ccc(O)cc1O`, the fold change stood at 1.27.
Next, `O=C1C(CCS(=O)c2ccccc2)C(=O)N(c2ccccc2)N1c1ccccc1` (stereo not given): 0.91; `Nc1ncnc2c1ncn2[C@@H]1O[C@H](CO)[C@@H](O)[C@@H]1O`: 1.52.
With `CC1(C)S[C@@H]2[C@H](NC(=O)[C@@H](N)c3ccc(O)cc3)C(=O)N2[C@H]1C(=O)O` the figure was 1.21; with `Nc1nccs1`, 1.19; with `CCN(CC)CCNC(=O)c1cc(Cl)c(N)cc1OC`, 1.24.
Next, `CCCC(CCC)C(=O)O`: 0.91; `CCCc1ncc(C[n+]2ccccc2C)c(N)n1`: 1.19.
Turning to `CC(C)=CCC/C(C)=C/CO`, the fold change is 3.1.
Next, `CC(C)NCC(O)COc1cccc2ccccc12` (stereo not given): 0.95; `CC(C)COCC(CN(Cc1ccccc1)c1ccccc1)N1CCCC1` (stereo not given): 0.78; `NS(=O)(=O)c1cc2c(cc1Cl)NCNS2(=O)=O`: 0.97.
Next, `Cc1onc(-c2ccccc2)c1C(=O)NC1C(=O)N2[C@@H]1SC(C)(C)[C@@H]2C(=O)O` (stereo not given in full): 1.85; `CCC(=O)c1ccc2c(c1)N(CC(C)N(C)C)c1ccccc1S2` (stereo not given): 0.88; `CCN(CC)CCOc1ccc2c(c1)C(=O)c1cc(OCCN(CC)CC)ccc1-2`: 0.93.
With `CCN(CCCCOC(=O)c1ccc(OC)c(OC)c1)C(C)Cc1ccc(OC)cc1` (stereo not given) the figure was 1.27; with `CO[C@H]1C[C@H](O[C@H]2[C@H](C)[C@@H](OC3O[C@H](C)C[C@H](N(C)C)[C@H]3O)[C@@H](C)C[C@]3(CO3)C(=O)[C@H](C)[C@@H](O)[C@@H](C)[C@@H](C)OC(=O)[C@@H]2C)O[C@@H](C)[C@@H]1O` (stereo not given in full), 0.75.
As to `CC[C@@H](C(=O)C(C)[C@@H](O)[C@H](C)CCc1ccc(C)c(O)c1C(=O)O)C1OC(CC)(C2CC[C@](O)(CC)[C@H](C)O2)C[C@@H]1C` (stereo not given in full), the fold change stood at 1.12.
Next, `Cn1nnnc1SCC1=C(C(=O)O)N2C(=O)C(NC(=O)C(O)c3ccccc3)C2SC1` (stereo not given): 1.15.
Next, `CN1C2CC(OC(=O)[C@H](CO)c3ccccc3)C[C@H]1[C@H]1OC21` (stereo not given in full): 1.34; `Cc1ccc(/C(=C\CN2CCCC2)c2ccccn2)cc1`: 0.61.
In the case of `CO/N=C(/C(=O)NC1C(=O)N2C(C(=O)O)=C(COC(N)=O)CSC12)c1ccco1` (stereo not given), the fold change came to 1.
Next, `Cn1c(=O)c2[nH]cnc2n(C)c1=O`: 1.18; `CCOc1ccc2c(c1)C(C)=CC(C)(C)N2`: 1.18.
Next, `CN1CCc2cccc3c2C1Cc1ccc(O)c(O)c1-3` (stereo not given): 0.71; `CO[C@@H]1[C@@H](O[C@@H]2O[C@H](C)[C@@H](O[C@H]3C[C@@](C)(O)[C@H](O)[C@H](C)O3)[C@H](N(C)C)[C@H]2O)[C@@H](CC=O)C[C@@H](C)[C@@H](O[C@H]2CC[C@H](N(C)C)[C@@H](C)O2)/C=C/C=C/C[C@H](C)OC(=O)C[C@H]1O`: 62.6.
Next, `CCOC(N)=O`: 0.87.
On to `CN(Cc1cnc2nc(N)nc(N)c2n1)c1ccc(C(=O)N[C@@H](CCC(=O)O)C(=O)O)cc1`, for which the fold change stood at 0.91.
For `NC[C@H]1O[C@H](O[C@H]2[C@H](O)[C@@H](O[C@H]3O[C@H](CO)[C@@H](O)[C@H](N)[C@H]3O)[C@H](N)C[C@@H]2N)[C@H](O)[C@@H](O)[C@@H]1O`, the fold change is 1.87.
As for `CC(=O)Oc1cccc(O)c1`, the fold change worked out at 0.84.
As for `NC(N)=N/N=C\c1c(Cl)cccc1Cl`, the fold change came out at 0.39.
As for `COc1ccc(CN(CCN(C)C)c2ccccn2)cc1`, the fold change is 1.01.
Regarding `Fc1ccc(C(c2ccc(F)cc2)N2CCN(C/C=C/c3ccccc3)CC2)cc1`, the fold change was 1.3.
Turning to `Cc1cc(C(C)(C)C)cc(C)c1CC1=NCCN1`, the fold change was found to be 1.28.
With `CN(C)C(=O)Oc1cccc([N+](C)(C)C)c1` the figure was 1.23; with `CN[C@@H]1[C@H](O)[C@H](NC)[C@H]2O[C@@]3(O)C(=O)C[C@@H](C)O[C@H]3O[C@@H]2[C@H]1O`, 1.27; with `CCCOc1ccc2nc(NC(=O)OC)[nH]c2c1`, 1.26.
